# Source: publication PMC7826789 (International Journal of Molecular Sciences, 2021)
# Experiments:
# Details in all cases: Compound Concentration (nM):1000
# MYLK4 = tested on: MYLK4
# MYLK = tested on: MYLK
# MYO3A = tested on: MYO3A
# MYO3B = tested on: MYO3B
# NDR1 = tested on: T1, NDR1
# T1 construct: gene STK38
# NDR2 = tested on: T2, NDR2
# T2 construct: gene STK38L
# NEK10 = tested on: NEK10
# NEK11 = tested on: NEK11
# NEK1 = tested on: NEK1
# NEK2 = tested on: NEK2
# NEK3 = tested on: NEK3
# NEK4 = tested on: NEK4
# NEK5 = tested on: NEK5
# NEK6 = tested on: NEK6
# NEK7 = tested on: NEK7
# NEK9 = tested on: NEK9
# NIK = tested on: T3, NIK
# T3 construct: gene MAP3K14
# NIM1 = tested on: T4, NIM1
# T4 construct: gene MGC42105
# NLK = tested on: NLK
# OSR1 = tested on: T5, OSR1
# T5 construct: gene OXSR1
# 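Note: KINOMEscan scanMAX binding as percent activity remaining versus control; lower means stronger binding.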
Compound,Percent Control (MYLK4),Percent Control (MYLK),Percent Control (MYO3A),Percent Control (MYO3B),Percent Control (NDR1),Percent Control (NDR2),Percent Control (NEK10),Percent Control (NEK11),Percent Control (NEK1),Percent Control (NEK2),Percent Control (NEK3),Percent Control (NEK4),Percent Control (NEK5),Percent Control (NEK6),Percent Control (NEK7),Percent Control (NEK9),Percent Control (NIK),Percent Control (NIM1),Percent Control (NLK),Percent Control (OSR1)
CN(C)c1cc2c(Nc3ccc4c(cnn4Cc4ccccc4)c3)ncnc2cn1 [GW282974X],86%,100%,92%,99%,100%,84%,89%,100%,79%,66%,77%,99%,48%,27%,78%,88%,86%,74%,90%,100%
C[C@@H](Oc1cc(-n2cnc3ccc(OC4CCN(C)CC4)cc32)sc1C(N)=O)c1ccccc1Cl [GSK579289A],62%,81%,74%,87%,98%,88%,92%,100%,60%,9.5%,92%,79%,63%,100%,69%,19%,82%,51%,100%,100%
O=C1Nc2ccc(C(=O)c3ccco3)cc2C1=Cc1cc(Cl)c(O)c(Cl)c1 [GW406108X],69%,51%,34%,100%,95%,88%,3.3%,100%,78%,83%,100%,83%,100%,94%,100%,100%,100%,93%,100%,100%
C/C(Nc1ccc(S(N)(=O)=O)cc1)=C1/C(=O)Nc2ccccc21 [GW335962X],100%,70%,66%,100%,65%,87%,100%,100%,75%,100%,96%,77%,97%,100%,95%,95%,78%,86%,87%,94%
COc1ccc2cc(-c3c(-c4ccncc4)nc(-c4ccc(S(C)(=O)=O)cc4C)n3C)ccc2c1 [SB-633825],93%,82%,53%,18%,77%,63%,69%,90%,100%,93%,65%,75%,35%,91%,65%,57%,53%,63%,81%,70%
Cl.O=C(Nc1ccc(Oc2ccc3[nH]c(NC(=O)c4ccccc4)nc3c2)cc1)Nc1cc(C(F)(F)F)ccc1F [GW709042A],100%,99%,100%,100%,100%,100%,100%,100%,89%,100%,98%,83%,95%,92%,100%,20%,100%,88%,95%,100%
NS(=O)(=O)c1ccc(Nc2ncc(-c3ccccc3)o2)cc1 [GW572399X],81%,100%,100%,100%,83%,100%,100%,100%,84%,100%,84%,100%,100%,100%,78%,100%,91%,96%,100%,100%
COc1ccccc1-c1cc(/C=C2\C(=O)Nc3ncc(Br)cc32)cc(Br)c1O [GW442130X],100%,100%,75%,100%,97%,74%,100%,100%,95%,100%,100%,100%,100%,100%,100%,100%,100%,100%,100%,77%
COc1cc(C)c(N(C)C(=O)CN(C)C)cc1Nc1nc(Nc2cccc(F)c2C(N)=O)c2cc[nH]c2n1 [GSK2219385],100%,10%,96%,100%,100%,85%,52%,100%,100%,72%,94%,100%,94%,100%,91%,90%,100%,80%,95%,100%
CCS(=O)(=O)c1ccc(OC)c(Nc2ncc(-c3cccc(F)c3)o2)c1 [GW621970X],100%,100%,100%,100%,100%,100%,100%,93%,84%,100%,100%,100%,95%,100%,100%,100%,93%,100%,100%,100%
CCn1c(-c2nonc2N)nc2c(C#CC(C)(C)O)nc(OCCNC)cc21.Cl [GSK949675],100%,88%,100%,98%,87%,81%,100%,100%,100%,100%,100%,100%,100%,95%,100%,100%,1.5%,100%,100%,100%
COc1cc2ncn(-c3cc(O[C@H](C)c4ccccc4Cl)c(C(N)=O)s3)c2cc1OC [GSK237701A],45%,94%,100%,100%,84%,100%,95%,78%,51%,3.7%,85%,88%,9.1%,100%,63%,19%,100%,48%,98%,78%
COc1cccc(-n2ncc3c(N/N=C/c4ccncc4)ncnc32)c1 [GW784752X],100%,89%,100%,100%,96%,100%,84%,100%,84%,100%,86%,100%,100%,100%,92%,90%,100%,86%,91%,99%
Cl.O=S1CCN(Cc2ccc(-c3ccc4ncnc(Nc5ccc(OCc6ccccc6)c(F)c5)c4c3)o2)CC1 [GW576924A],100%,100%,100%,100%,99%,100%,100%,100%,93%,100%,100%,100%,100%,100%,100%,100%,100%,100%,100%,100%
CC1=C(C(=O)Nc2ccc3[nH]ncc3c2)C(c2ccc(Cl)c(Cl)c2)CC(=O)N1 (stereo not shown) [GSK299115A],91%,100%,88%,90%,21%,67%,72%,86%,84%,97%,80%,89%,58%,95%,87%,68%,76%,79%,78%,73%
Cl.O=C(Nc1ccc(Oc2ccc3[nH]c(NC(=O)c4ccco4)nc3c2)cc1)Nc1cc(C(F)(F)F)ccc1F [GW683134A],100%,100%,100%,100%,100%,76%,100%,100%,80%,100%,97%,81%,96%,100%,100%,10%,100%,97%,87%,100%
COc1cccc(-c2c[nH]c3c(N/N=C/c4ccncc4)ncnc23)c1 [GW814408X],100%,100%,100%,100%,93%,98%,92%,100%,95%,100%,69%,100%,82%,100%,100%,100%,68%,92%,97%,100%
NS(=O)(=O)c1ccc(N/N=C2\C(=O)Nc3ccc(Cl)cc32)cc1 [GW280670X],100%,80%,100%,100%,91%,100%,100%,100%,100%,100%,100%,100%,100%,100%,100%,100%,100%,100%,100%,100%
COc1ccc(COc2ccc(Cc3cnc(N)nc3N)cc2OC)cc1 [GW632580X],100%,100%,92%,100%,93%,86%,95%,100%,100%,84%,97%,77%,100%,95%,77%,85%,94%,86%,100%,100%
COc1cc(C=NNc2ncnc3c2cnn3-c2ccccc2)ccc1O [GW513184X],100%,100%,100%,95%,100%,100%,100%,100%,100%,100%,100%,100%,76%,82%,100%,100%,92%,100%,100%,100%
